Source: the supplement of paper PMC3334620
Over roughly 33,000 sequences, “E-score (-0.5 to 0.5)” has its median near -0.035; the highest 2% begin near 0.35. Only a selection was taken, and the highest values are over-represented in it overall.

Each sequence was assayed against T1, Pdr3 (UniProt P33200) (assay: PBM E-score (8-mer binding enrichment) (E-score (-0.5 to 0.5)); higher = stronger / more preferred TF binding). Settings: protein concentration: 200 nM; construct: GST-full length.
T1 sequence: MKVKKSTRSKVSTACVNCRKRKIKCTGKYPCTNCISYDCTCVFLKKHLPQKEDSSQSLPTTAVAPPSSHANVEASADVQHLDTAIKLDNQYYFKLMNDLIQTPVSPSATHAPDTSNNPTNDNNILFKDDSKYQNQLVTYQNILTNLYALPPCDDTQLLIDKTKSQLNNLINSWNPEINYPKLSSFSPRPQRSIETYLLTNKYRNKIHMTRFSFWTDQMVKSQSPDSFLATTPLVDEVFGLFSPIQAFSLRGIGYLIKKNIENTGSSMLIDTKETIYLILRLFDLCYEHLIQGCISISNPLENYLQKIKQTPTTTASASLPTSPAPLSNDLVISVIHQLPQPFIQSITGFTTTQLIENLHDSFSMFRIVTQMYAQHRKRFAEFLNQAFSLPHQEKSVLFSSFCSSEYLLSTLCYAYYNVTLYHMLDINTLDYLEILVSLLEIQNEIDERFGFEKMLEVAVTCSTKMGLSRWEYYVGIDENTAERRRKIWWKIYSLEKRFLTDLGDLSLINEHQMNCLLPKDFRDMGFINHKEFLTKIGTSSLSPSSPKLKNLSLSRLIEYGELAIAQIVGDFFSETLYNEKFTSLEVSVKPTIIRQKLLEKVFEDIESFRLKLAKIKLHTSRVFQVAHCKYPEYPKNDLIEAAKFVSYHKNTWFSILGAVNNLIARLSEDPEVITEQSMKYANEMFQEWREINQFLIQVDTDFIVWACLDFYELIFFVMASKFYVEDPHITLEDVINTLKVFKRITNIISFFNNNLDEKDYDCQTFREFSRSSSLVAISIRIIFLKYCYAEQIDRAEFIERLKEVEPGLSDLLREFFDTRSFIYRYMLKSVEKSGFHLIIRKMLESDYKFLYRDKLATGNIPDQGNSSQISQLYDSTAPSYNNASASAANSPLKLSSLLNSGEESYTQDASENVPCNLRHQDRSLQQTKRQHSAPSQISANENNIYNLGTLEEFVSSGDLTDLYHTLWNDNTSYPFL
Method in brief: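 Yeast transcription factors, full-length or as DNA-binding domains, were expressed with a GST tag using PURExpress in vitro transcription/translation. At about 100-200 nM they were applied to universal all-10-mer Agilent arrays, double-stranded by primer extension on fresh or once-stripped slides. Fluorescent anti-GST detected bound protein, and masliner normalised the scans. E-scores for ungapped eight-base words, pooled with reverse complements, came from the Universal PBM Analysis Suite.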

Sequence	PBM E-score
TCCCCGAA	0.232
CGACCATA	0.0144
ACTTCCGG	0.42
GTGGAATA	0.122
CGTATTTA	0.164
CTCCGGGC	0.236
CGGAAGAA	0.378
CCCGGAGC	0.39
CGAAATAG	0.0496
GCTCTGAA	-0.126
CGGAAGTC	0.421
ATCCGAAT	0.365
ACTTTCGA	-0.0188
ATGCCCTC	-0.0557
GTTCCGCA	0.462
AATAGCGT	0.0358
CCGGGGAA	0.356
CCGGACAG	0.338
CCGGCACG	0.279
AGAGCAAC	-0.197
CGTGCCTC	-0.0179
ACCCATCA	-0.129
TCGGATCA	0.303
AGCAGACT	-0.189
TACGGGAA	0.261
CCCGGCAG	0.303

Sequence	PBM E-score
ATGCGCAT	0.165
GGCAAACC	-0.147
TCGACCGA	0.0776
GCGGAAGC	0.347
CGAGGTCC	0.299
AAGCGGAA	0.387
GGCCCCCC	-0.0393
CCAGCAAC	-0.00856
CGTGCGGA	0.177
TCACGGCA	0.193
CGGGGACG	0.124
TAGCGGAA	0.357
CGGATTCC	0.454
CCCGCATC	0.0416
ATGCACAA	-0.0898
TCGGAAGA	0.359
CACCGCTC	0.0532
CAGGGATA	-0.193
GATCTTAC	-0.113
CTCGGATC	0.386
CGGGGGCC	0.142
AGGAAGTC	-0.162
ATCGACCA	-0.176
AACGGAGT	0.373
CCGGATCA	0.389
CTTTCTAC	-0.16

Sequence	PBM E-score
CAACCGCA	0.0919
GCTACTAC	0.146
CCGCCCCC	0.0913
AGGCATTA	-0.12
CAGGCGGG	0.0666
GGGGATGA	0.0246
AGGAGAAT	-0.00643
AGGAAGCC	-0.0295
CCGGGGCA	0.235
GCGGAACC	0.482
ACGGATCA	0.366
CTCGGATA	0.273
CCTTCCGC	0.38
CATAACCG	0.135
ATCCGGTC	0.215
ATGGTGAC	-0.245
CTCGCTCC	0.0762
CGATTCCC	0.181
CAGATCCG	0.314
CCAACGGA	0.362
GACGCGGC	0.0937
TCACGGAA	0.464
CCCCGGAC	0.33
CCGGCCCG	0.375
CGAACCGA	0.15
TACCGGCA	0.214

Sequence	PBM E-score
CATTTGTA	-0.0519
ACCTCCGG	0.402
CCGGACGA	0.36
ACGGGATG	0.283
AAGAGTTC	-0.178
AAGCCCGT	-0.162
CGGCACAA	0.121
AAGCGGAG	0.0882
CCCGGGGC	0.338
CCACCGGG	0.257
ACACGGAC	0.299
ATAATACA	0.212
GGCGGAGA	0.288
AATGTTAT	0.00821
CAGTCTTC	-0.147
AGACTCGG	-0.099
ACTCCGCG	0.397
AAACTTAG	-0.216
CACGGATC	0.395
AAGCTATT	-0.112
AGGCACGC	0.049
CAGCGCAG	-0.00798
CGAACTGA	0.0143
CCCGCTCG	0.133
GATGCGCA	0.0246
CGAAGAAC	0.119

Sequence	PBM E-score
CGCGTCCG	0.272
CCGGACCC	0.379
ACGGAACT	0.48
ACGCCCGG	0.311
CTACGGAG	0.246
CCTCCAGG	-0.269
GTCTACCA	-0.252
AAAGTTAC	-0.127
GTATCTGA	-0.146
CGGAAGTA	0.393
CAAAAAAA	0.211
AAGGCCAG	-0.0965
TCGATAGA	-0.125
ATGGGCCG	0.0292
GAGGAACA	0.147
CTTCCGAA	0.385
CCCAGAGA	-0.223
TCGCTTCA	-0.114
ACACAGGG	0.0204
CATTCCTA	-0.14
GGCACGGA	0.314
CGCGGAGA	0.415
TATCACGA	-0.126
GGCCGGTA	0.274
TGACGAAA	-0.112
ATTCCTGC	0.221

Sequence	PBM E-score
TCGGAGAA	0.225
CAGGAGCG	-0.12
AGGAAAAC	0.0846
GTTCCCCA	-0.173
ACACCACT	0.108
CCCGGGCG	0.421
AATCGGAG	0.276
GTTTCTCA	-0.134
CCCGGGAC	0.451
TAGGGAAA	-0.15
TTCCGAAA	0.41
CGCGGAAA	0.476
ATCGTTTG	0.0176
AGAGTAAC	0.0157
ACTCCCCG	0.306
CAGCTCTA	-0.128
CAGGATCC	0.0521
ACTTTGCA	0.00219
AGTGCAAC	-0.107
ACCGGCGG	0.256
AGGATTCC	0.223
CGCGCTAA	0.205
CCCGGCGG	0.382
CGGAACTC	0.452
AAGCATCT	-0.243
CGAGCGCG	0.273

Sequence	PBM E-score
ACCCGGAC	0.317
CGCGGGGA	0.393
AGCCCGCT	-0.183
GCCGGAGA	0.244
ACGGATAG	0.216
GTTCCGAA	0.471
ACTTCCAC	0.0382
CCCCCCAG	-0.372
GGGCGTCA	0.0172
TGCCGAAA	0.118
AGGATCAC	-0.231
GTCAAAGA	-0.212
CCGCGCGC	0.332
AACCGCGG	0.457
CCCCCGAA	-0.0602
GGCCGATA	0.0764
ATCCTATC	0.0308
GCGTTCCC	0.139
CGTTAGAG	-0.0371
CGGGTCAA	0.387
